# High-throughput results deposited in PubChem by National Center for Advancing Translational Sciences (NCATS).
# Pf Dd2 growth = qHTS Primary assay for Inhibitors of Plasmodium falciparum Dd2 growth in vitro. P. falciparum Dd2 growth, SYBR Green, 72 h. Potency, µM (titrated, usually from 28.9 µM), inactives show at the highest dose activity, negative = inhibition, actives largely listed as inhibitors. 120,000 compounds, 4.3% hits; active = well fitted inhibition curve with a large enough effect;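 also: plate controls were DMSO vehicle for no effect and reference drug for full effect; nearly all actives have a fitted effect of over 65% in size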
#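 Readout: SYBR Green fluorescence, 485 nm excitation, 535 nm emission, after ~16 h lysis at 37C. Before that, Dd2-infected red cells (2.5% hematocrit) grew 72 h with compound, 29 uM top final concentration.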
# Starred values were filed as active, the others as inactive; i = inactive; [ ] = another dose, or the depositor's remark. Only a selection was taken, and hits are over-represented in it overall. Potency is read from the fitted curve at half-maximal effect.
SMILES,Pf Dd2 growth
COc1cccc(C(=O)NCC2CCCN(C/C(C)=C/c3ccccc3)C2)c1OC (configuration not stated),-11%
CCC(=O)N1CCC(Cc2ncc(C)n2C2CC2)C1 (configuration not stated),i
CCc1n[nH]c(CC2CCN(C(=O)c3ccnn3CC)CC2)n1,-24%
O=C(c1ccccc1)N1CCC2(CC1)C(=O)NN=C2C1CC1,17%[44.1 µM]
Cc1cccc(CN2CCCCCCN(C)C(=O)[C@@H]3CCC[C@@H]32)c1,2.5µM*
COc1ccc(C(=O)N2CCC(c3n[nH]c(=O)n3Cc3ccc(F)cc3)CC2)cn1,i
COc1ccc(-c2cc(OC(=O)c3ccc(F)cc3)c3c(C)oc(C)c3c(=O)c2)cc1OC,10µM*
Cc1ncsc1CN1CCC([C@@H]2CNC[C@H]2CO)CC1,18%
CNC(=O)N1CCC(C2CCN(C(=O)CCc3ccc(OC)cc3)C2)CC1 (configuration not stated),-6%
O=C(C[C@H]1NC(=O)c2ccccc2NC1=O)Nc1ccncc1,-4%
COc1ccc(-c2noc([C@@H]3CCCN3C(=O)c3ccncc3)n2)cc1OC,80%
COc1cccc(N2C(=O)NC(=NC3CCCCC3)C23CCN(C(C)=O)C3)c1 (configuration not stated),16%
COCCOC1CCN(S(=O)(=O)c2cn(C)cn2)CC1,48%
COC(=O)c1c(NC(=O)c2ccc(S(=O)(=O)N3CCCCC3C)cc2)sc2c1CCN(C(C)C)C2 (configuration not stated),11µM*
CC1CCCCN1CCCNC(=O)c1ccc2c(c1)sc1nc(-c3ccc(F)cc3)cn12 (configuration not stated),1.4µM*
Cc1cc(Cl)ccc1NC(=O)N1CCC(Oc2ncccc2C(=O)N2CCOCC2)C1 (configuration not stated),38%
OCC1(O)CCCN(Cc2ccccc2Cn2cccn2)C1 (configuration not stated),-8%
COc1ccccc1NC(=O)N1C[C@@H](F)C[C@H]1C(=O)N1CCc2ccccc2C1,8.9µM*
CCc1ccc(-n2nc(C)c3c(C)cc(=O)n(CC(=O)N(CC)Cc4ccccc4)c32)cc1,8.9µM*
CCOC(=O)N1CCN(C(=O)CN(c2ccccc2F)S(=O)(=O)c2ccc(C)cc2)CC1,-16%
Cc1ccc(OCCC2CCN(C(=O)CC(F)(F)F)C2)cc1 (configuration not stated),-23%
O=C(CC(c1ccc(F)cc1)c1cn(Cc2ccccc2)c2ccc([N+](=O)[O-])cc12)N1CCOCC1 (configuration not stated),0.18µM*
O=c1[nH]c(C2CCCN(Cc3ccsc3)C2)nn1-c1ccccc1 (configuration not stated),i
c1cc2c(cc1OC1CN(CC3CC3)C1)OCO2,-2%[44.1 µM]
CCOC(=O)C1CCN(c2c(C(=O)c3ccc(OC)cc3)cnc3ccccc23)CC1,8.9µM*
SMILES,Pf Dd2 growth
COC(=O)c1c(NC(=O)c2ccc(C(C)(C)C)cc2)sc2c1CCC(C)C2 (configuration not stated),30%
COCC1CN(C2CCC2)CC12CCN(C(=O)c1ccco1)CC2 (configuration not stated),-16%
COc1ccccc1-c1ccnc(N[C@H]2CO[C@H]3[C@@H]2OC[C@@H]3NC(=O)N2CCOCC2)n1,i
COc1coc(C(=O)N2CCCC(c3ccccc3)(c3ccccc3)C2)cc1=O,-5%
CCC1(O)CCC12CCN(C(=O)c1cccs1)CC2 (configuration not stated),-15%
CNC(=O)[C@H]1C[C@H](Oc2ccccc2)CN1C(=O)NCc1ccccc1,23%
Cc1ccc(-c2ccccc2C=O)c(C)c1,4%[76.6 µM]
CCOc1ccccc1CNC(=O)c1noc(-c2ccc3c(c2)OCO3)n1,-2%
Cc1ccc(-c2ccc3nnc(CNC(=O)c4ccccc4C)n3n2)cc1C,2%
CCN1C(=O)C2(CCN(S(=O)(=O)c3ccc(C)c(C)c3)CC2)c2ccccc21,i
Cn1cnnc1CC1CCN(C(=O)c2cn3cc(Cl)ccc3n2)CC1,-6%
CS(=O)(=O)c1ncc(N(Cc2ccccc2)Cc2ccco2)c(C(=O)Nc2cccc(C(F)(F)F)c2)n1,6.3µM*
CC(=O)NCCNC(=O)C[C@@H]1CCNC[C@@H]1Cc1cc(-c2ccccc2)on1,15%[44.1 µM]
c1ccc(Nc2cc3c(cn2)CN(Cc2c[nH]c4ccccc24)CCN3)cc1,4.5µM*
OCc1cc(CC2(NCc3ccccc3)COC2)no1,6%[44.1 µM]
O=C(c1ccc(=O)[nH]c1)N1C[C@@H](COCC2CC2)[C@H](c2ccncc2)C1,14%
COc1ccc(CN2Cc3[nH]cnc3C[C@H]2c2nc(-c3ccc(C)cc3)no2)cc1,22µM*
Cc1nc(N2CCN(C(=O)Cc3ccccc3Cl)CC2)cc(C(F)(F)F)n1,-18%
CO[C@H]1C(=O)N(C(C)C)[C@H]1C1CCN(C(=O)c2cccc(C#N)c2)CC1,13%
COc1ccc(-c2nc(-c3ccccc3)nc3c2CN(C(=O)C2CC2)CC3)cc1,11µM*
COc1ccccc1-c1ncc[nH]1,65%[76.6 µM]
CCc1ccc(S(=O)(=O)c2cn(Cc3ccc(OC)cc3)c3cc(OC)c(OC)cc3c2=O)cc1,11µM*
CCN1CCC(N2CC(Oc3cccc(C(=O)NCC4CC4)c3)C2)CC1,5%
CC(=O)NCC(=O)N1CCCn2cc(-c3ccc4c(c3)OCO4)nc21,-18%
CCc1ccc(CNCc2c(C(=O)O)n(Cc3ccc(C)cc3)c3cc(C)ccc23)cc1,5µM*
SMILES,Pf Dd2 growth
O=C(N[C@H](c1cccs1)C1CC(O)C1)C1CCN(C2CCOCC2)CC1 (some centres not stated),-9%
Cc1nc(C)c(C(=O)N2CCc3onc(-c4cccc(F)c4)c3C2)s1,-14%
Cc1ccc(-c2nc3cccnc3s2)cc1NC(=O)C(C)C,-21%
Cc1cc(C)c(C(=O)N(CC2CCN(C3Cc4ccccc4C3)CC2)CC2CCCO2)o1 (configuration not stated),i
CC(=O)c1cc(C(=O)NC2CCCN(c3nc4ccccc4s3)C2)[nH]n1 (configuration not stated),-16%
Cc1noc(C)c1CCC(=O)N1CCn2nc(Cc3ccccc3)cc2C1,-13%
Cn1cnc(S(=O)(=O)N2CCC3(CC2)CC(CC(=O)NC2CC2)CCO3)c1 (configuration not stated),-33%
CNC1CCc2nnc(C)n2CC1 (configuration not stated),16%
Cc1ccc(CN2CCN(C(=O)C3CCCN(C(=O)c4ccccc4)CCC(=O)NCC3)CC2)cc1 (configuration not stated),-10%
COc1cc(C2c3c(oc4ccccc4c3=O)C(=O)N2Cc2ccccc2Cl)ccc1O (configuration not stated),-26%
O=C(c1ccc2c(c1)N(Cc1ccccc1)C(=O)c1ccccc1S2(=O)=O)N1CCc2ccccc21,11µM*
